Assay results taken from PubChem BioAssay AID504634 (The Scripps Research Institute Molecular Screening Center, 2011).
In all, about 340,000 compounds went through this assay and about 280 (0.082%) were called active. Shown is part of a subset that was picked to be rich in actives. A number with no mark means an inactive call. Rule as the data show it: active = inhibition mostly above about 23% (no sharp cut-off); inactive = mostly below about 18%.

target: 5-hydroxytryptamine receptor 5A (Homo sapiens) (UniProt P47898); experiment: HTR5A inverse agonists in luminescence cell assay, primary screen, counter-screen for OPRM1-OPRD1 heterodimer inverse agonist project, full-deck HTS (AID 504634); details: HTR5A cell line, inverse agonism, at 9.3 µM, stronger effect = higher value;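 also: 0% = cells with DMSO and 100% = no-cell wells with DMSO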
Sequence (P47898 whole entry, looked up): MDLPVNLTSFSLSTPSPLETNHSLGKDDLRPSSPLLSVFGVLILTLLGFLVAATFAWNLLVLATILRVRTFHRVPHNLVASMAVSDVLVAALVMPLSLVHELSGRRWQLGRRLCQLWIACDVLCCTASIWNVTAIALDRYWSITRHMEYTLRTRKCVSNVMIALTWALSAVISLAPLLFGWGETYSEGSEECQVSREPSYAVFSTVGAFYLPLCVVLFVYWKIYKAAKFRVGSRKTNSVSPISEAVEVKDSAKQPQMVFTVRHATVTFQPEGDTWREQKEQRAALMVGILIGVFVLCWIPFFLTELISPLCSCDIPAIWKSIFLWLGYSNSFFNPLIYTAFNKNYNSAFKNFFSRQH

| SMILES | inhibition |
| --- | --- |
| Cc1noc(C)c1COc1ccc(C(=O)NCCOc2ccccc2)cc1 | -0.9% |
| N#Cc1ccc(C2=CC(=O)C[C@H](c3ccc(Cl)cc3)C2)cc1 | -10.1% |
| COc1ccc(OCc2nnc3n2N=C(c2ccccc2)C(CC(=O)O)S3)cc1 (stereo not given) | -14.6% |
| CCCCN(CC)C(=O)c1ccccc1Oc1ccccc1 | 4.41% |
| CC(C)CCN1CCN(C/C=C/c2ccco2)CC1CCO (stereo not given) | -0.83% |
| Cc1noc(C)c1COc1cccc(C(=O)Nc2cccnc2)c1 | 22.3% (active) |
| CCCS(=O)(=O)N1CCN(C(=O)c2cccs2)CC1 | -3.26% |
| CCCC1NC(=O)NC(C)=C1C(=O)OCC (stereo not given) | -17.2% |
| Cc1ccc(OCCC(=O)Nc2ccc(S(=O)(=O)Nc3nccs3)cc2)cc1 | -6.52% |
| CCC1CCCCN1CCCNC(=O)c1cc2c(Cl)nc3ccccc3c2s1 (stereo not given) | 5.42% |
| COc1ccc(S(=O)(=O)N2CCOC2CNC(=O)C(=O)NCc2ccc(F)cc2)cc1 (stereo not given) | 7.37% |
| CN(C)c1ccc(/C=C/C(=O)c2ccc(C(C)(C)C)cc2)cc1[N+](=O)[O-] | -5.83% |
| CC(C)COc1ccc(C(=O)NNC(=O)CCC(=O)c2cccs2)cc1 | 8.1% |
| COc1cc(NC(=O)c2ccc(CNc3c(N4CCCC4)c(=O)c3=O)cc2)cc(OC)c1OC | -11.7% |
| Cc1cc(C)cc(C(=O)NC(CC(N)=O)c2ccc(N3CCC(N4CCCCC4)CC3)c([N+](=O)[O-])c2)c1 (stereo not given) | -1.31% |
| S=C(Nc1ccc(Br)cc1Cl)N1CCC2(CC1)OCCO2 | 2.4% |
| CSCCC(NC(=O)COc1ccccc1)C(=O)OCCOc1ccc(Br)cc1 (stereo not given) | -4.54% |
| CC(C)OC(=O)Cn1nc(C(F)(F)F)c2c1CCCC2 | -22% |
| CCCCCc1c(C)nc(N2CCN(Cc3ccc4c(c3)OCO4)CC2)[nH]c1=O | -8.1% |
| COc1cc(C(=S)N2CCOCC2)cc(OC)c1OC(=O)c1cc([N+](=O)[O-])c(C)c([N+](=O)[O-])c1 | -9.45% |
| COc1ccc(S(=O)(=O)N2CCc3ccccc32)cc1C(=O)Nc1cc(S(C)(=O)=O)ccc1Cl | -6.04% |
| C/C=C/C(=O)Nc1ccc(N2CCN(c3ccc(C(F)(F)F)cn3)CC2)nc1 | -13% |
| N#CC1(C#N)C(C(=O)C23CC4CC(CC(C4)C2)C3)C12CCOCC2 (stereo not given) | 20.3% |

| SMILES | inhibition |
| --- | --- |
| CSCCC(NC(=O)COc1ccccc1)C(=O)OCc1ccc(Cl)cc1 (stereo not given) | -5.68% |
| CN1CCN(C2=NCCO2)CC1 | 13.4% |
| Cc1cccn2c(=O)c(C=O)c(Nc3ccc(S(N)(=O)=O)cc3)nc12 | -18.2% |
| CN(C(=O)COC(=O)CCCc1c[nH]c2ccccc12)c1c(N)n(Cc2ccccc2)c(=O)[nH]c1=O | 20.6% |
| CCCC(=O)N1CCN(c2nnc(-c3ccc(C)cc3)c3ccccc23)CC1 | -8.96% |
| C=CCn1c(SCC(=O)NC(=O)Cc2ccccc2)nc2ccccc2c1=O | 4.86% |
| Cc1cc(C(=O)COc2ccccc2[N+](=O)[O-])c(C)n1-c1cccc(S(=O)(=O)N2CCOCC2)c1 | -23.2% |
| OC(COc1ccc2c(c1)CCC2)CN1CCN(c2cccc(Cl)c2)CC1 (stereo not given) | -19.1% |
| CC(=O)c1ccc(Oc2cc(C)nc(-n3nc(C)cc3C)n2)cc1 | 6.21% |
| CCc1nc2ccccc2n(CCOCCOCCn2c(=O)c(CC)nc3ccccc32)c1=O | -0.84% |
| CCc1ccc(NC(=O)CCNS(=O)(=O)c2cccs2)cc1 | -3.72% |
| CCOC(=O)N1CCC(NC(=O)C(NS(=O)(=O)c2ccc3c(c2)CCN3C(=O)CC)C(C)C)CC1 (stereo not given) | -32.3% |
| COc1cc(C(=S)N2CCOCC2)cc(OC)c1OC(=O)c1ccc([N+](=O)[O-])cc1[N+](=O)[O-] | -0.97% |
| CCSc1nc2sc3c(c2c(=O)n1-c1ccc(C)cc1)CCN(C)C3 | -7.48% |
| O=C(Nc1ccc2c(c1)C(=O)OC2)Nc1cccc2ccccc12 | -14.2% |
| CN(C)CCCNC(=S)N1CCN(c2nc(-c3ccccc3)cs2)CC1 | -13.5% |
| COc1ccccc1C1=CC(=O)CCC1 | 2.76% |
| Cc1cccc(NC(=O)N2CCCCCC2)c1C | -15.6% |
| O=C(O)c1ccc(NS(=O)(=O)c2cccc3nsnc23)cc1 | -11.7% |
| CC(C)(C)n1nnnc1C(c1ccccc1F)N1CCN(C(=O)c2ccco2)CC1 (stereo not given) | -20.1% |
| c1ccc2c(c1)OC1OC2Oc2ccccc21 | 2.1% |
| COn1c(=O)c(=O)n(OC)c2ccccc21 | 13.4% |
| O=c1nc(NO)ccn1C1CCCO1 (stereo not given) | 1.3% |

| SMILES | inhibition |
| --- | --- |
| O=C(NCc1ccncc1)C1CCN(C(=O)c2cccc(Cl)c2)CC1 | -13.3% |
| O=c1ccc2c(-c3ccccc3S(=O)(=O)O)c3ccc(O)c(O)c3oc-2c1O | 24.5% (active) |
| COc1ccc([C@H]2CC(=O)C=C(c3ccc(CO)cc3)C2)cc1 | 8.13% |
| COc1ccc(CCNC(=O)COc2cc(C)cc3oc(=O)c(C)c(C)c23)cc1OC | -41.4% |
| Cc1ccc(S(=O)(=O)C2(S(=O)(=O)c3ccc(C)cc3)CCCC2)cc1 | -9.41% |
| COc1ccc(N(CC(=O)NC2CCCCC2)S(=O)(=O)c2c(C)[nH]c(=O)[nH]c2=O)cc1 | 1.68% |
| CCC1Nc2ncnc(N3CCN(c4ccccc4)CC3)c2N(Cc2ccc(Cl)cc2)C1=O (stereo not given) | 72% (active) |
| COc1cc(C)nc(N2CCCC(C(=O)NCC(C)C)C2)n1 (stereo not given) | -13.9% |
| CCc1c(SCCC(=O)O)nc2ccccc2c1C | -56.3% |
| CCCCn1c(N)c(N2CCOCC2)c(=O)n(CC(=O)NCCc2ccccc2)c1=O | -7.42% |
| Cc1ccccc1-c1n[nH]c(=S)n1/N=C/c1ccc(-c2ccccc2Br)o1 | 4.19% |
| Cc1ccc(S(=O)(=O)NCC(C)NS(C)(=O)=O)cc1 (stereo not given) | -0.41% |
| CCOC(=O)NC(=O)C(=CNc1cccc(OC)c1)C(=O)NC(=O)OCC | 34% (active) |
| COc1cc(N)c(Cl)cc1C(=O)OCC(=O)c1ccc2c(c1)NC(=O)CO2 | 10.7% |
| O=C(O)c1ccc(-n2nc(-c3ccccc3)c3ccccc3c2=O)cc1 | 0.76% |
| CC[n+]1cc(C)ccc1/C=C/c1ccc(N(C)C)cc1 | 9.17% |
| O=C(Nc1ccc(Cl)c(Cl)c1)N1CC=C(c2ccccc2)CC1 | 13.3% |
| COCc1cc(=O)[nH]c(SC)n1 | -5.28% |
| O=C(CCCOc1ccccc1)NNC(=O)c1ccc(Cl)cc1 | -22.2% |
| O=C(CSc1nnc(Nc2ccccc2F)s1)NC1CCCC1 | -11.3% |
| O=c1o[nH]c(-c2ccccc2)c1N=Nc1c(F)cccc1Cl | -12.2% |
| Cc1ccc(C(=O)NCC(=O)NC2CC2)cc1 | 4.21% |
| CC1CCCN(c2ccc(C(=O)NCCc3ccccc3)cn2)C1 (stereo not given) | -15.3% |

| SMILES | inhibition |
| --- | --- |
| CC(=O)c1cccc(OCc2cc(C(=O)NC(C)Cc3cccnc3)no2)c1 (stereo not given) | -3.71% |
| CCN(CC(=O)Nc1cc(Cl)ccc1C)C(=O)CSCc1ccc(C)cc1 | -29.4% |
| Cc1cc(C)c(S(=O)(=O)N2CCCC2CNC(=O)c2ccc3c(c2)OCO3)c(C)c1 (stereo not given) | 1.64% |
| CC1(c2ccc3ccccc3c2)NC(=O)N(CC(N)=O)C1=O (stereo not given) | 1.06% |
| COc1cccc(COC(=O)C2CCN(S(=O)(=O)c3cccs3)CC2)c1OC | -12.6% |
| Cc1cc(NC(=O)CSC2=NS(=O)(=O)c3cc(Cl)ccc3N2)no1 | 6.86% |
| Cc1cc(C)nc(SC(C)C(=O)N/N=C/c2cccs2)n1 (stereo not given) | 9.06% |
| O=C(NCCS(=O)(=O)N1CCN(c2ccc(F)cc2)CC1)c1ccc2c(c1)OCO2 | 9.72% |
| CCOC(=O)c1cn(CC)c2cc(F)c(F)cc2c1=O | -4.15% |
| Cc1noc(C)c1NC(=O)Nc1ccc2c(c1)C(=O)N([C@H](C)CO)C[C@H](C)[C@@H](CN(C)C(=O)Nc1ccccc1)O2 | -10% |
| O=C(NCCC1CCCCN1S(=O)(=O)c1ccccc1)C(=O)NCC1CCCO1 (stereo not given) | -11.3% |
| CC(NC(=O)CNC(=O)Cc1cccc2ccccc12)c1ccc(S(N)(=O)=O)cc1 (stereo not given) | 2.43% |
| COc1ccc(NS(=O)(=O)c2cc(NC(=O)c3ccc(S(=O)(=O)N(C)C)cc3)ccc2N2CCOCC2)cc1 | 8.03% |
| O=C1c2ccccc2[C@@H]2C[C@@H](O)[C@H](Nc3ccccc3Cl)CCN12 | -0.71% |
| COc1ccc(/C=C/C(=O)c2cc(Br)ccc(=O)c2O)cc1 | -37% |
| CC(C)CCNC(=O)C(C)N(C(=O)Cn1nnc(-c2ccc(F)cc2)n1)C1CCCC1 (stereo not given) | -27.5% |
| Cc1cc(NC(=O)CCN2CCN(Cc3ccccc3)CC2)ccc1Br | -5.24% |
| Cc1cc(C)cc(NC(=O)CSCc2cnn(-c3ccccc3)c2-n2cccc2)c1 | 3.55% |
| Cc1cccc(N2CC(C)Cn3c2nc2c3c(=O)n(CC(=O)OCc3ccccc3)c(=O)n2C)c1 (stereo not given) | -8.01% |
| COc1ccc(N2CC(C)Cn3c2nc2c3c(=O)n(Cc3ccccc3F)c(=O)n2C)c(OC)c1 (stereo not given) | 6.23% |
| CC(OC(=O)c1ccccc1NCCO)C(=O)Nc1ccnn1C(C)C (stereo not given) | -11.8% |
